Test results taken from PubChem BioAssay (NCI).
The panel holds about 83,000 compounds, 20% with a hit somewhere; the sample as a whole holds those more often.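 Testing used 96-well plates and a 48-hour single-concentration exposure. Example: -40 means 40% of the starting cells died.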 Active and inactive are the calls of the source. How the source made its calls: active means growth percent below 10; inactive means the rest.

Test system: NCI-H322M lung
Assay: NCI-60 one-dose screen, 48 h (100 = growth as untreated, 0 = no growth, -100 = all killed)
Settings: 10 µM unless noted

SMILES	growth
CN(C)c1nc(NCCNS(=O)(=O)c2ccc(C3=Nc4c(N)nc(N)nc4NC(c4ccc(C(F)(F)F)cc4)C3)cc2)nc(Nc2ccc(F)cc2)n1 (stereo not drawn)	46.7% (inactive)
COc1ccc(-c2nc3cc(C)ccc3n2CC(=O)N=Nc2c(O)[nH]c3ccccc23)cc1	33.1% (inactive)
NS(=O)(=O)c1ccc(CCNC(=O)CSc2ccc(-c3ccc(Br)cc3)nn2)cc1	81.2% (inactive)
O=C(COc1ccc2c(c1)CCCC(=O)N2)NCc1ccccc1	112% (inactive)
CC1=C(C#N)C2=NNCC(c3ccccc3)=NN2C(c2ccccc2)=C1	105% (inactive)
CC1CCCCN1CCCNC(=O)N/C(N)=N/c1nc2ccccc2s1 (stereo not drawn)	77% (inactive)
Cc1nc(Nc2ccccn2)sc1C(=O)CC(SCC(=O)Nc1ccc(Cl)cc1)c1ccccc1F (stereo not drawn)	19.6% (inactive)
CCCSc1nc(Nc2ccc(S(N)(=O)=O)cc2)c(C#N)c(-c2cc(OC)c(OC)c(OC)c2)n1	51.7% (inactive)
Clc1cccc(N/N=C/c2c[nH]c3ccc(Br)cc23)n1	51.6% (inactive)
Cc1ccc(S(=O)(=O)c2nc(S(=O)(=O)c3ccc(C)cc3)c(N3CCN(C)CC3)s2)cc1	67.3% (inactive)
COc1c(F)ccc(C(=O)Nc2ccc3nc(NC(=O)C4CCCN(S(=O)(=O)c5ccc(C(F)(F)F)cc5)C4)sc3c2)c1F (stereo not drawn)	91.9% (inactive)
COc1ccc(-c2ccnc(SCc3cc4ccccc4[nH]c3=O)n2)cc1	82.5% (inactive)
Cc1ccc(C2=NN(c3nc(-c4cc5ccccc5oc4=O)cs3)C(c3ccc(C)cc3)C2)cc1 (stereo not drawn)	102% (inactive)
